# Compound activity deposited in PubChem by several laboratories.
# The list is not random: actives were taken first. Their share in the collection is about 5.4%.
# AHR act: activates the human aryl hydrocarbon receptor; AHR-responsive luciferase reporter cells, luminescence; activation, % at 5 µM; hit rate 2.5% among 320,000; in the data active means activation above about 47%;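 further: 0% = vehicle wells and 100% = reference agonist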
# HSF1 inhib: HSF1 inhibition | activity change, negative = inhibition, % at 7.5 µM (by protocol) | NIH3T3-HGL HSE-luciferase, MG132-induced, luminescence 8 h; hits give low values | hit rate 0.77% among 300,000;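 active means more than half of replicate wells show activity change below -50%, luminescence cut by over half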;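 further: luciferase reports HSF-1 transcriptional activity via heat shock element; 0% = median of DMSO wells and -100% = zero luminescence signal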
# NR0B1 inh: inhibits human nuclear receptor DAX1; HEK293 Gal4-DAX1 luciferase reporter, luminescence; inhibition, % at 6.75 µM; hit rate 0.99% among 340,000; AID 504766;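 active means inhibition above the mean over all tested compounds plus 3 SD, cut at about 4.2% in these data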;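 further: 0% = DAX1-transfected cells with DMSO and 100% = empty-vector control cells with DMSO; inhibition shows as a rise in luminescence from relieved DAX1 repression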
# Target sequence (P51843 207-470 limits assumed): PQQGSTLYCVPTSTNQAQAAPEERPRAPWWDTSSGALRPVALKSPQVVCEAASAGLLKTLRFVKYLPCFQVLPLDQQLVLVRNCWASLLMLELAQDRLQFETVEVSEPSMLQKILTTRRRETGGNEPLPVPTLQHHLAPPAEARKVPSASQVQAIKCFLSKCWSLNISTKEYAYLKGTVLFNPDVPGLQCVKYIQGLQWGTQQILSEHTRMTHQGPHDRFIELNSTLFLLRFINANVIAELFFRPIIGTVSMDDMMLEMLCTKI
# HSF-1 act: increases HSF-1 driven luciferase reporter signal. NIH3T3-HGL HSF-1 luciferase reporter, MG132, 8 h; 100% = twice DMSO control signal. activation, % at 9 µM. hit rate 1.7% among 300,000. AID 504408;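 active means mean replicate activation of at least 50% with a set share of replicates each reaching 50%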;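 further: 0% = median of the neutral control wells and 100% = twice that signal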
# FXN GAA850 act: activators of GAA850 frataxin (FXN) promoter; HEK293 lucGAA850 FXN promoter luciferase reporter, 24 h; percent of 10 µM SAHA response; activation, % at 6 µM; hit rate 0.56% among 360,000;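 active means activation above the average of all compounds screened plus 3 SD, cutoff fixed separately per campaign, cut at about 7.5% in these data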;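 further: 0% = DMSO wells and 100% = 10 µM SAHA wells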
# Numbers without * were called inactive; · = no result shown.
SMILES,AHR act,HSF1 inhib,NR0B1 inh,HSF-1 act,FXN GAA850 act
CCOc1ccccc1OCCOCCOc1c(Cl)cccc1Cl,21,-53*,-1,-65,3
Cc1noc(C(=O)Nc2sc3c(c2C#N)CCC3)c1Cl,47*,-4,-1,-2,1
COc1ccc([C@@H]2C[C@@H](c3ccccc3)Oc3c(C)ccc(C(C)C)c32)cc1,3,-66*,·,-74,·
O=C(Nc1ccccc1)Nc1sccc1-c1nc2ccccc2s1,72*,4,·,19,-1
O=C(NC1CCCCCC1)C1CCN(S(=O)(=O)c2ccccc2)CC1,-1,8,1,55*,-1
NS(=O)(=O)c1ccc(CNC(=S)NC2CCCC2)cc1,5,4,4.5*,3,-1
COc1ccc2nc(N(Cc3ccccc3)C(=O)CCNC(C)=O)sc2c1,-6,11,1,1,1
COc1ccc(CNC(=O)[C@H](C)NC(=O)C2CCN(C(=O)[C@H](CCSC)NC(=O)OC(C)(C)C)CC2)cc1,0,-19,6.2*,-33,0
COc1ccc(NC(C)(C)c2nnnn2-c2c(C)cccc2C)cc1,4,-5,0,12,1
CC(CCc1ccccc1)NC(=O)c1cccc([N+](=O)[O-])c1 (centres undefined),3,-53*,-1,-66,1
CCCN(CCC)C(=O)CSc1nc2ccsc2c(=O)n1NC(=O)c1ccccc1,1,-57*,3,-63,1
O=C(O)CCCCn1c(SCc2ccccc2Cl)nc2ccsc2c1=O,·,0,4.7*,22,-2
CC(=O)c1cccc(OCC(=O)N(CCC2=CCCCC2)c2c(N)n(Cc3ccccc3)c(=O)[nH]c2=O)c1,·,·,4.3*,·,-1
Oc1ccc(-c2nc3ccccn3c2NCc2ccco2)cc1,4,6,4.3*,10,2
Cc1ccc(-c2cnn3c(N4CCOCC4)cc(C)nc23)cc1,·,-68*,7.6*,-68,-4
Nc1ccc(Oc2ccc3nc(-c4ccccc4)c(-c4ccccc4)nc3c2)cc1,4,-1,-1,-20,0
Cc1ccc(S(=O)(=O)ON2C(=O)c3ccccc3C2=O)c(C)c1,0,·,1,·,-1
Nc1cccn2c(-c3ccc(Cl)cc3)cnc12,70*,5,2,22,6
Cc1c(NS(=O)(=O)c2cc(C(=O)NCCN(C)C)ccc2Cl)c(=O)n(-c2ccccc2)n1C,0,-74*,-1,-80,2
COc1ccc(OC)c(-c2cc(C(=O)Nc3cc(C)on3)no2)c1,0,-64*,2,-73,2
CC1(C)OC(C)(C)/C(=C/Nc2ccccc2)C1=O,1,-4,-1,7,1
CSC1=C(C#N)C(c2ccccc2Cl)C2=C(N1)c1ccccc1C2=O (centres undefined),3,3,0,27,1
Cn1ncc(Cl)c1C(=O)Nc1ccncc1,-1,-1,0,3,1
CCCNC(=O)C1(C)CCCN(Cc2ccccc2F)C1 (centres undefined),·,·,·,·,0
COc1cccc(C(=O)N/N=C/C(Br)=C/c2ccccc2)c1,19,46,-2,56*,1
SMILES,AHR act,HSF1 inhib,NR0B1 inh,HSF-1 act,FXN GAA850 act
O=C(O)c1ccccc1NC(=O)c1cc2ccccc2oc1=O,·,13,1,5,0
COc1cc(-c2nc3ccc(C)cn3c2NCc2ccccc2)ccc1-c1cccc(Cl)c1,73*,·,1,·,0
CC(C)CCCCCCCCCCCCC(=O)NCC(=O)NC1C(C)OC(Nc2ncnc3nc[nH]c23)C(O)C1O (centres undefined),·,·,-4,·,-15
Nc1[nH]n2c(=O)c3c(nc2c1N=Nc1ccc(Cl)cc1)CCCC3,57*,1,0,-13,2
O=C(CCS(=O)(=O)c1ccc(Cl)cc1)NCCc1c[nH]c2ccccc12,15,-2,0,10,0
CCOc1ccc(NC(=O)CN(C)C(=O)CN2C(=O)c3ccc([N+](=O)[O-])cc3C2=O)cc1OCC,·,·,0,·,2
CCOc1ccc(OCCC(=O)Nc2ccccc2C(=O)NC2CC2)cc1,·,·,0,·,2
CCc1nnc(NC(=O)c2oc3ccccc3c2COC(C)C)s1,74*,·,-2,·,2
CCOC(=O)C1=C(C)NC(=O)NC1c1ccc(NC(C)=O)cc1 (centres undefined),1,-1,3,-5,1
CCOc1ccccc1CNC(=O)CCn1ccc2cc(S(=O)(=O)N3CCCCC3)ccc21,2,-73*,0,-80,5
Cc1nn(Cc2ccccc2Cl)c(C)c1NC(=O)CCCn1nc([N+](=O)[O-])c(Cl)c1C,2,23,2,61*,-1
O=C(CSc1nc2[nH]ncc2c(=O)[nH]1)NCc1ccccc1,5,-8,0,-2,-2
O=P(O)(Cc1ccccc1)c1ccccc1,·,·,2,·,1
CCOc1ccccc1C(=O)Nc1cccc2cccnc12,74*,10,1,5,2
COc1cccc2cc(CC(=O)c3ccc(C)cc3C)c(=O)oc12,2,32,0,40,3
COc1ccc(Nc2nc(N3CCOCC3)nc(N3CCOCC3)n2)cc1Cl,0,-3,-1,15,2
Oc1[nH]c2ccccc2c1N=Nc1c(F)c(F)c(Cl)c(F)c1F,11,-2,1,4,-1
Cc1cccc(NC(=O)c2ccccc2-c2ccccc2)c1,-1,4,0,4,2
COc1ccc(C)c2sc(=NC(=O)c3cccc(N4C(=O)CCC4=O)c3)n(C)c12,37,16,2,41,5
COc1cccc(C(=O)N/N=c2\sc3ccccc3n2C)c1,73*,44,0,81*,1
Cc1ccc(NC(=O)c2cc([N+](=O)[O-])ccc2NCc2cccnc2)cc1Cl,51*,2,1,19,1
O=C1CCC(C(=O)OCC(=O)N2N=C3/C(=C/c4ccccc4)CCCC3C2c2ccccc2)N1 (centres undefined),73*,7,-1,-4,-2
Cc1ccc(C(C)C)c(OCC(=O)Nc2sc3c(c2C#N)CC(C)(C)NC3(C)C)c1,0,8,2,13,-3
CN(C)S(=O)(=O)c1ccc(NC(=O)CSc2nnc(-c3ccco3)o2)cc1,0,·,1,·,2
CN(Cc1cn[nH]c1-c1ccc(-c2ccccc2)cc1)CC1CCOCC1,16,6,-1,-3,2
SMILES,AHR act,HSF1 inhib,NR0B1 inh,HSF-1 act,FXN GAA850 act
Cc1cc(N2CCOCC2)n2ncc(-c3ccc(Cl)cc3)c2n1,34,·,6.7*,·,-5
O=C(N/N=C\c1cccs1)c1sccc1-n1cccc1,67*,2,0,-6,1
COc1ccc(CNC(=O)C(c2ccncc2)N(C(=O)Cc2cccs2)c2ccccc2)cc1 (centres undefined),·,·,2,·,0
Cc1cc(NC(=O)CCC(=O)N(CC(=O)NCC2CCCO2)c2ccc(C)c(C)c2)no1 (centres undefined),-2,-3,3,2,-1
COc1ccc(-n2c(=O)c3c4c(sc3n(CC(N)=O)c2=O)CCCCC4)cc1,2,11,2,52*,0
Cc1oc(-c2ccc3c(c2)OCCO3)cc1C(=O)O,-10,-72*,-4,-73,-7
O=C(CSc1nnc2c3ccccc3c3ccccc3c2n1)Nc1ccccc1F,68*,16,0,15,1
